Experimental data published in the antibiotic and cytotoxicity screens of Wong et al. (2023).
Out of some 39,000 compounds screened, about 1,500 (3.8%) were called active. The full list was thinned out, with actives kept by preference.

The molecules below were run on HSkMC (human skeletal muscle cells) (assay: cytotoxicity call (relative viability < 0.9)). Settings: 10 µM.

| SMILES | cytotoxicity call |
| --- | --- |
| Cc1noc(C)c1NC(=O)N(C)C[C@H]1Oc2ccc(NS(C)(=O)=O)cc2CC(=O)N([C@H](C)CO)C[C@@H]1C | inactive |
| C[C@@H]1CN([C@H](C)CO)C(=O)c2cc(NC(=O)Nc3ccc4c(c3)OCO4)ccc2O[C@H]1CN(C)Cc1ccc(C(F)(F)F)cc1 | inactive |
| Cc1ccc(/C=N/N(C)C2=NCCN2)o1 | inactive |
| CC(C)c1c(O)ccc2c1CCC1C(C)(C=O)CCCC21C (stereo not given) | inactive |
| C[C@H]1CN([C@@H](C)CO)C(=O)Cc2cc(NC(=O)Cc3cn(C)c4ccccc34)ccc2O[C@@H]1CN(C)Cc1ccc(Oc2ccccc2)cc1 | inactive |
| C[C@@H]1CN([C@@H](C)CO)C(=O)c2cc(NC(=O)NC3CCCCC3)ccc2O[C@H]1CN(C)Cc1ccc(Oc2ccccc2)cc1 | active |
| COc1ccccc1C#Cc1cnc2c(c1)C(=O)N([C@@H](C)CO)C[C@@H](C)[C@@H](CN(C)S(=O)(=O)c1cn(C)cn1)O2 | inactive |
| C[C@@H]1CCCCO[C@H](CN(C)S(=O)(=O)c2ccccc2)[C@H](C)CN([C@@H](C)CO)C(=O)c2cc(NC(=O)Nc3ccc(F)cc3)ccc2O1 | inactive |
| Cc1ccc(S(=O)(=O)Nc2ccc3c(c2)C(=O)N([C@@H](C)CO)C[C@@H](C)[C@@H](CN(C)S(=O)(=O)c2ccc(C)cc2)OCCCC[C@H](C)O3)cc1 | inactive |
| Cc1ccc2c(Cl)cc(Cl)c(O)c2n1 | inactive |
| CC[C@H](C)[C@H]1O[C@]2(C=C[C@@H]1C)C[C@@H]1C[C@@H](C/C=C(\C)[C@@H](O[C@H]3C[C@H](OC)[C@@H](O[C@H]4C[C@H](OC)[C@@H](NC(C)=O)[C@H](C)O4)[C@H](C)O3)[C@@H](C)/C=C/C=C3\CO[C@@H]4[C@H](O)C(C)=C[C@@H](C(=O)O1)[C@]34O)O2 | active |
| C[C@H]1CN([C@@H](C)CO)C(=O)c2cc(C#CCN(C)C)cnc2O[C@@H]1CN(C)C(=O)Nc1ccccc1F | inactive |
| COc1ccc(NC(=O)N(C)C[C@H]2OCCCC[C@@H](C)Oc3ccc(NC(=O)c4ccccc4)cc3C(=O)N([C@H](C)CO)C[C@@H]2C)cc1 | inactive |
| Cn1cnc(S(=O)(=O)N2C[C@@H](O)COC[C@@H]3O[C@H](CC(=O)N4CCN(c5ccccc5)CC4)CC[C@H]32)c1 | inactive |
| C[C@H]1CN([C@@H](C)CO)C(=O)Cc2cc(NC(=O)c3ccncc3)ccc2O[C@H]1CN(C)C(=O)NC1CCCCC1 | inactive |
| Cc1c(C(=O)Nc2ccc(Oc3ccnc4cc(OCC(C)(C)O)ccc34)c(F)c2)c(=O)n(-c2ccccc2)n1C | active |
| C[C@@H]1CCCCO[C@@H](CN(C)Cc2ccc(C(F)(F)F)cc2)[C@H](C)CN([C@H](C)CO)C(=O)c2cc(NS(=O)(=O)c3ccc(F)cc3)ccc2O1 | inactive |
| C[C@@H]1CCCCO[C@@H](CN(C)Cc2ccc(Cl)c(Cl)c2)[C@H](C)CN([C@@H](C)CO)C(=O)c2cc(NS(=O)(=O)c3ccccc3)ccc2O1 | active |
| C[C@@H]1CN([C@H](C)CO)C(=O)Cc2cc(NS(=O)(=O)c3cn(C)cn3)ccc2O[C@@H]1CN(C)S(=O)(=O)c1ccc(F)cc1 | inactive |
| C[C@H]1CN([C@@H](C)CO)C(=O)c2ccccc2-c2ccccc2CO[C@@H]1CN(C)C(=O)Nc1cccc(F)c1 | inactive |

| SMILES | cytotoxicity call |
| --- | --- |
| CN1CCN(C(=O)C[C@H]2CC[C@H](NC(=O)c3ccc4c(c3)OCO4)[C@H](CO)O2)CC1 | inactive |
| COc1ccc(C(=O)NCc2ccc(OCCN(C)C)cc2)cc1OC | inactive |
| COc1ccc(CN(C)C[C@@H]2OCCCC[C@H](C)Oc3ccc(NC(=O)Nc4ccc(F)cc4)cc3C(=O)N([C@H](C)CO)C[C@@H]2C)cc1 | inactive |
| C[C@@H]1CCCCO[C@H](CN(C)S(C)(=O)=O)[C@@H](C)CN([C@@H](C)CO)C(=O)c2cc(NS(=O)(=O)c3ccccc3)ccc2O1 | inactive |
| C[C@@H]1CCCCO[C@H](CN(C)Cc2ccc(C(=O)O)cc2)[C@@H](C)CN([C@@H](C)CO)C(=O)c2cc(NC(=O)Nc3cccc4ccccc34)ccc2O1 | inactive |
| C[C@@H]1CN([C@H](C)CO)C(=O)Cc2cc(NC(=O)C3CCCCC3)ccc2O[C@H]1CN(C)Cc1ccc(Cl)c(Cl)c1 | inactive |
| C[C@H](CO)N1C[C@H](C)[C@H](CN(C)CC2CCCCC2)Oc2c(NC(=O)Nc3ccc(C(F)(F)F)cc3)cccc2C1=O | inactive |
| Cc1noc(C)c1S(=O)(=O)Nc1ccc2c(c1)C(=O)N([C@H](C)CO)C[C@@H](C)[C@H](CN(C)S(=O)(=O)c1cn(C)cn1)O2 | inactive |
| O=c1n(-c2ccc(F)cc2)nc2n1CCCN2 | inactive |
| C[C@@H]1CCCCO[C@H](CN(C)Cc2ccc(C(F)(F)F)cc2)[C@@H](C)CN([C@@H](C)CO)C(=O)c2cc(NC(=O)C3CCCCC3)ccc2O1 | inactive |
| Cc1ccc(S(=O)(=O)Nc2ccc3c(c2)C(=O)N([C@H](C)CO)C[C@H](C)[C@H](CN(C)C(=O)Nc2cccc4ccccc24)OCCCC[C@H](C)O3)cc1 | active |
| C[C@H](CO)N1C[C@H](C)[C@H](CN(C)Cc2ccc(-c3ccccc3)cc2)Oc2ccc(NS(=O)(=O)c3ccc(F)cc3)cc2CC1=O | active |
| C[C@H](CO)N1C[C@H](C)[C@H](CN(C)Cc2ccc(Oc3ccccc3)cc2)Oc2ccc(NS(=O)(=O)c3ccccc3)cc2C1=O | inactive |
| COC(=O)CNC(=O)c1ccccc1 | inactive |
| Cc1cc(O[C@@H](CCC(F)(F)F)c2ccc(C(=O)NCCC(=O)O)cc2)cc(C)c1-c1ccc(C(C)(C)C)cc1 | active |
| Cc1noc(C)c1NC(=O)Nc1ccc2c(c1)C(=O)N([C@H](C)CO)C[C@H](C)[C@@H](CN(C)C(=O)Nc1ccc3c(c1)OCO3)OCCCC[C@H](C)O2 | inactive |
| Nc1ccccc1S(N)(=O)=O | inactive |
| Cc1noc(C)c1S(=O)(=O)Nc1ccc2c(c1)C(=O)N([C@H](C)CO)C[C@H](C)[C@H](CN(C)C(=O)Nc1ccc3c(c1)OCO3)O2 | inactive |
| C[C@H](CO)N1C[C@H](C)[C@@H](CN(C)Cc2ccc(C(F)(F)F)cc2)Oc2c(NC(=O)c3nc4ccccc4s3)cccc2C1=O | inactive |
| COCC(=O)N(C)C[C@H]1Oc2cc(C#CC(C)(C)O)ccc2S(=O)(=O)N([C@@H](C)CO)C[C@H]1C | inactive |

| SMILES | cytotoxicity call |
| --- | --- |
| COc1ccc(S(=O)(=O)N(C)C[C@@H]2OCCCC[C@H](C)Oc3ccc(NS(=O)(=O)c4ccc(Cl)cc4)cc3C(=O)N([C@H](C)CO)C[C@H]2C)cc1 | inactive |
| C[C@@H]1CCCCO[C@@H](CN(C)S(C)(=O)=O)[C@H](C)CN([C@@H](C)CO)C(=O)c2cc(NC(=O)CCCN(C)C)ccc2O1 | inactive |
| COc1ccc(C2=NS(=O)(=O)N(C)C(C(=O)N3CCC(C(N)=O)CC3)=C2)cc1 | inactive |
| C[C@H](CO)N1C[C@H](C)[C@H](CN(C)C(=O)Nc2ccc(C(F)(F)F)cc2)Oc2c(NS(=O)(=O)c3ccc(Cl)cc3)cccc2C1=O | active |
| C=CCNC1=C2C[C@@H](C)C[C@H](OC)[C@H](O)[C@@H](C)/C=C(\C)[C@H](OC(N)=O)[C@@H](OC)/C=C\C=C(/C)C(=O)NC(=CC1=O)C2=O | active |
| C[C@H]1CN([C@@H](C)CO)C(=O)c2cc(NC(=O)Nc3ccc(F)cc3)ccc2O[C@H]1CN(C)C(=O)Nc1ccc(C(F)(F)F)cc1 | inactive |
| COc1ccc(NC(=O)Nc2ccc3c(c2)C(=O)N([C@H](C)CO)C[C@@H](C)[C@@H](CN(C)C(=O)NC(C)C)OCCCC[C@H](C)O3)cc1 | inactive |
| C[C@@H]1CN([C@H](C)CO)C(=O)c2cccc(NC(=O)c3ccc(-c4nccs4)cc3)c2O[C@@H]1CN(C)C(=O)NC1CCCCC1 | inactive |
| C[C@@H]1CN([C@H](C)CO)C(=O)Cc2cc(NC(=O)Nc3ccc(C(F)(F)F)cc3)ccc2O[C@@H]1CN(C)Cc1ccccc1 | active |
| Cc1noc(C)c1NC(=O)N(C)C[C@@H]1Oc2ccc(NC(=O)C3CC3)cc2CC(=O)N([C@@H](C)CO)C[C@@H]1C | inactive |
| O=C(C[C@H]1C=C[C@H](NC(=O)Nc2ccc3c(c2)OCO3)[C@@H](CO)O1)NCCCN1CCOCC1 | inactive |
| N#Cc1ccc(Oc2ccccn2)cc1 | inactive |
| C[C@H](CO)N1C[C@H](C)[C@H](CN(C)Cc2ccccc2)Oc2ccc(NC(=O)Nc3ccc(C(F)(F)F)cc3)cc2CC1=O | active |
| COc1ccc(NC(=O)Nc2ccc3c(c2)C(=O)N([C@H](C)CO)C[C@@H](C)[C@@H](CN(C)Cc2ccc(C(F)(F)F)cc2)O3)cc1 | inactive |
| C[C@@H]1CCCCO[C@@H](CN(C)Cc2ccc(C(F)(F)F)cc2)[C@H](C)CN([C@@H](C)CO)C(=O)c2cc(NC(=O)Nc3ccc(F)cc3)ccc2O1 | inactive |
| CC1(C)CC[C@]2(C(=O)O[C@@H]3O[C@H](CO[C@@H]4O[C@H](CO)[C@@H](O)[C@H](O)[C@H]4O)[C@@H](O)[C@H](O)[C@H]3O)CC[C@]3(C)C(=CC[C@H]4[C@@]5(C)CC[C@H](O[C@@H]6OC[C@H](O)[C@H](O)[C@H]6O)C(C)(C)[C@@H]5CC[C@]43C)[C@@H]2C1 | inactive |
| C[C@@H]1CN([C@@H](C)CO)C(=O)c2cc(C#Cc3ccccn3)cnc2O[C@H]1CN(C)C(=O)CCN1CCCCC1 | inactive |
| CN(C)S(=O)(=O)c1ccc(CN)cc1 | inactive |
| CN1CCC(Nc2nc(Nc3ccc(Oc4ccccc4)cc3)c3c(O)ncc(Br)c3n2)CC1 | active |
| C[C@H](CO)N1C[C@H](C)[C@H](CN(C)CC2CC2)OCCCC[C@H](C)Oc2ccc(NS(=O)(=O)c3ccc(Cl)cc3)cc2C1=O | inactive |
